From PubChem BioAssay AID1441 (NMMLSC, 2008)
The campaign covered roughly 220,000 compounds. About 830 (0.38%) were called active. The rule behind the calls is not given here. The list comes from a sample in which actives are over-represented; it also holds similar structures and randomly drawn compounds.

Each compound was assayed against Regulator of G-protein signaling 16 (Homo sapiens) + Guanine nucleotide-binding protein G(o) subunit alpha (Homo sapiens) (UniProt O15492+P09471) (assay: RGS16-Galphao interaction inhibitors and enhancers – biochemical, human proteins, multiplexed bead flow cytometry, primary screen (AID 1441;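 note: Galphao activated by GDP with aluminum fluoride before binding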)). Conditions: bead-based flow cytometry RGS16-Galphao binding, fluorescence; at 10 µM; actives lie on both sides.
Chain of Regulator of G-protein signaling 16 (Homo sapiens) + Guanine nucleotide-binding protein G(o) subunit alpha (Homo sapiens) (O15492 whole entry, looked up): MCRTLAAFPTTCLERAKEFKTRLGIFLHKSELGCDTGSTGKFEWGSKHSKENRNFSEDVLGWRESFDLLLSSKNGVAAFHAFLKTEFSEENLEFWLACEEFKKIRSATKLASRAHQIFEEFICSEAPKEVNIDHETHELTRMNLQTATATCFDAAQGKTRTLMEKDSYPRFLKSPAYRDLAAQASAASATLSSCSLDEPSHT
Chain of Regulator of G-protein signaling 16 (Homo sapiens) + Guanine nucleotide-binding protein G(o) subunit alpha (Homo sapiens) (P09471 whole entry, looked up): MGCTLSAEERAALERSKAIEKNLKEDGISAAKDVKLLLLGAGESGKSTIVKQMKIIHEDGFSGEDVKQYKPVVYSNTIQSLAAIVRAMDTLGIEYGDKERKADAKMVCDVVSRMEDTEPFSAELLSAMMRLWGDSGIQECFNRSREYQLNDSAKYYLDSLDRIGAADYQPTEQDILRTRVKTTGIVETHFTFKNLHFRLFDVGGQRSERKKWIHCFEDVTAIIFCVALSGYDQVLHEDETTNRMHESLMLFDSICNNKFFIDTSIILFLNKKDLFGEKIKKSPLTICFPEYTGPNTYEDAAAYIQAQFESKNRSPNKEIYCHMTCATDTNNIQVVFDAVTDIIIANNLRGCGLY

Compound	binding response (% of control)
CC1CCN(Cc2nc(-c3ccc(Cl)cc3)no2)CC1	108% (inactive)
CCCNC(=O)c1c(Cl)cnn1-c1ccc(C)cc1	99.5% (inactive)
Cc1ccc(S(=O)(=O)c2c(N)n(C)c3nc4ccccc4nc23)cc1	101% (inactive)
Cc1cc(C)cc(N(CC(=O)Nc2c(C)n(C)n(-c3ccccc3)c2=O)S(C)(=O)=O)c1	-28.4% (active)
O=C(NCc1ccc(F)cc1)C1CCC(CNc2c(N3CCOCC3)c(=O)c2=O)CC1 (centres undefined)	3.97% (active)
CN(c1ccccc1)c1ccc(/C=c2\s/c(=C(/C#N)C(=O)C(C)(C)C)n(Cc3ccco3)c2=O)cc1	551% [activator] (active)
CCc1nc(NCCO)c(C#N)c2c1CCCC2	92.9% (inactive)
COC(=O)[C@H]1Cc2cnoc2C[C@]1(C)C(=O)O	104% (inactive)
CSCC[C@H](NC(=O)CCCn1nnc2ccccc2c1=O)C(=O)O	104% (inactive)
O=C(Nc1ccc(S(=O)(=O)Nc2nccs2)cc1)c1cc(=O)[nH]c2ccccc12	100% (inactive)
COc1ccc(/C=N/n2nnnc2N)cc1OC	125% (inactive)
CCN(CC)CCn1c(N)c(S(=O)(=O)c2ccccc2)c2nc3ccccc3nc21	104% (inactive)
O=C(Nc1cccnc1Oc1ncnc2cc(Cl)ccc12)c1ccc(F)cc1	102% (inactive)
NC(=O)Cc1ccc2c(c1)[nH]c1ccccc12	103% (inactive)
O=C(O)Cc1sc(-c2ccc(C(=O)O)cc2)nc1-c1ccccc1	99.1% (inactive)
CCOC(=O)CSc1nc2c(c(=O)n(Cc3ccccc3Cl)c(=O)n2C)n1C	-55.5% (active)
Cc1cc(OCCN2CCCC2)cc(C(C)C)c1	93.3% (inactive)
COC(=O)c1ccccc1OCC(=O)N1CCN(c2ccc(Cl)cc2)CC1	461% [activator] (active)
Cc1cccc(C)c1NC(=O)CNC(=O)Cc1ccc(Br)cc1	98.2% (inactive)
CCOc1ccc(NC(=O)CSc2nc3ccccc3c(=O)n2Cc2cccs2)cc1	-1.24% (active)

Compound	binding response (% of control)
Cc1cc(C)cc(N(C(C)C(=O)Nc2c(C)n(C)n(-c3ccccc3)c2=O)S(C)(=O)=O)c1 (centres undefined)	109% (inactive)
CC(NC(=O)C1CCC(CNc2c(N3CCOCC3)c(=O)c2=O)CC1)c1ccccc1 (centres undefined)	99.6% (inactive)
O=S(=O)(NN=C1CCCCCCC1)c1ccc(Br)cc1	106% (inactive)
COc1ccc2c(c1)CC[C@@H]1[C@@H]2CC[C@]2(C)C(=O)CC[C@@H]12	101% (inactive)
Cc1cc(C(=O)OCC(=O)Nc2nccs2)c2ccccc2n1	99% (inactive)
O=C(/C=C/c1ccco1)Nc1cccc(-c2nc3ccccc3[nH]2)c1	98.3% (inactive)
CC(=O)NCCn1c(SCC(=O)Nc2ccc(C)cc2)nc2ccccc2c1=O	197% (inactive)
CN1CCN(S(=O)(=O)c2ccc(N3CCN(S(=O)(=O)c4cccs4)CC3)nc2)CC1	98.8% (inactive)
COc1cc(OC)cc(C(=O)NCCSCc2ccco2)c1	97.1% (inactive)
Cc1ccc(SCC2=NNC(=O)C2)cc1	110% (inactive)
CCS(=O)(=O)c1cc([N+](=O)[O-])c(Sc2ccccc2N)s1	91.4% (inactive)
CC(C)=C1SC(N2CCN(c3ccc(C)c(Cl)c3)CC2)=NC1=O	99.9% (inactive)
Cc1ccc(-n2c(SCC(=O)Nc3ncc(Cl)cc3Cl)nc3ccccc32)cc1	13.7% (active)
COc1ccc(NC(=O)Cn2c(=O)n(Cc3ccco3)c(=O)c3ccccc32)cc1	101% (inactive)
Cc1ccc(NC(=O)NCC(c2cccnc2)N2CCOCC2)cc1 (centres undefined)	105% (inactive)
CCSc1ccccc1C(=O)NCc1ccc(OC)cc1	98.1% (inactive)
CCCOc1ccc(Cc2c(Cl)nc(SC)nc2NC)cc1	97.7% (inactive)
CC(C)CC(=O)NC(=S)Nc1cc(C(=O)O)ccc1Cl	103% (inactive)
Cc1ccc(N2C(=O)C3C(c4ccccc4)(C2=O)C3(c2ccccc2)c2ccccc2)cc1 (centres undefined)	13.2% (active)
C/C=C/C(=O)OCC(=O)Nc1ccc(F)cc1Cl	104% (inactive)

Compound	binding response (% of control)
CC(C)c1nc(CNC(=O)CC2C(=O)NCCN2Cc2ccoc2)cs1 (centres undefined)	105% (inactive)
Cc1ccc(Cn2c(SCC(=O)N/N=C/c3ccccc3OCC(=O)O)nc3ccccc32)cc1	99.5% (inactive)
CC(=O)c1sc(NC(=O)C2=NN(c3ccccc3)C(=O)CC2)nc1C	102% (inactive)
O=C(COC(=O)c1ccncc1)c1ccccc1	104% (inactive)
COc1ccc(CN(Cc2ccc(OC)cc2)C(=O)c2cccs2)cc1	99% (inactive)
NS(=O)(=O)c1cccc(NC(=O)CSc2nc3ccccc3n2-c2ccccc2)c1	105% (inactive)
CCOc1c(Nc2cccc(Cl)c2)c(=O)c1=O	119% (inactive)
O=C(Nc1ccccc1)c1cc2ccccc2[nH]1	13.8% (active)
COc1ccc(CC(=O)Nc2ccc(C(=O)NC(C)(C)C)cc2)cc1	99.7% (inactive)
CC1Cc2ccccc2N1CC(=O)Nc1ccc(S(N)(=O)=O)cc1 (centres undefined)	93.2% (inactive)
CN1CCN(C(CNS(=O)(=O)c2cccs2)c2cccnc2)CC1 (centres undefined)	-5.62% (active)
CC(C)Oc1ccc(CCc2nnc(SCC(=O)O)n2-c2ccccc2)cc1	99.7% (inactive)
CCc1ccc(NC(=O)CSc2nc3ccccc3c(=O)n2CCN2CCOCC2)cc1	97.8% (inactive)
O=C(CN1CCN(c2ccc(Cl)cc2)CC1)N1CCCC1	101% (inactive)
S=c1[nH]nc(-c2cc(-c3ccccc3)n[nH]2)n1/N=C/c1c2ccccc2cc2ccccc12	97.7% (inactive)
CNC(=S)NNC(=O)c1cccn(Cc2ccccc2)c1=O	100% (inactive)
Nc1ccc(C(=O)OCC(=O)NC2CCS(=O)(=O)C2)cc1[N+](=O)[O-] (centres undefined)	-10.3% (active)
CCCC1C(c2ccccc2)C(C#N)(C#N)C2(C#N)CC1(N)NC2=O (centres undefined)	178% [activator] (active)
COc1cc(OC)c(C(=O)N2CCCC2)cc1OC	100% (inactive)
